# Source: PubChem
# IDH1 R132H inh = inhibitors of human mutant IDH1 R132H; IDH1-R132H enzyme, NADPH consumption, diaphorase/resazurin fluorescence; Potency, µM (titrated, usually from 76.6 µM), for the others: top-dose activity change, negative = inhibition, actives largely listed as inhibitors; 390,000 compounds, 0.093% hits; AID 602179; also: nearly all actives have a fitted effect of over 65% in size
#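 IDH1-R132H (0.5 ug/mL dispensed) in pH 7.5 Tris buffer was preincubated 30 min with compound, then given a substrate mix of 0.016 mM NADPH and 2 mM alpha-KG for 80 min at room temperature; remaining NADPH was read by diaphorase/resazurin fluorescence.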
# GLS inhibitor = inhibitors of human glutaminase (GLS); GLS enzymatic activity, qHTS titration; Potency, µM (titrated, usually from 45.5 µM), without a hit: top-dose activity change, negative = inhibition, usual class: inhibitors; 410,000 compounds, 0.21% hits; AID 624170
#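 hKGA; 45 mM KH2PO4 pH 8.2 + 0.02% Tween-20; cpd via pin tool; 1 mM Gln soln; GluOx/HRP/Amplex Red; RT 30 min; fluor. t0 & final.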
# rTrxR1 inhibitor = blocks rat thioredoxin reductase 1 | O89049 | recombinant rTrxR1, NADPH fluorescence consumption, selenite substrate | Potency, µM (highest dose often 114 µM), inactives show at the top dose activity change, negative = inhibition, hits mostly inhibitors | 390,000 compounds, 1% hits | AID 588453; also: nearly all actives have a fitted effect of over 65% in size
# Target sequence (O89049 whole entry, looked up): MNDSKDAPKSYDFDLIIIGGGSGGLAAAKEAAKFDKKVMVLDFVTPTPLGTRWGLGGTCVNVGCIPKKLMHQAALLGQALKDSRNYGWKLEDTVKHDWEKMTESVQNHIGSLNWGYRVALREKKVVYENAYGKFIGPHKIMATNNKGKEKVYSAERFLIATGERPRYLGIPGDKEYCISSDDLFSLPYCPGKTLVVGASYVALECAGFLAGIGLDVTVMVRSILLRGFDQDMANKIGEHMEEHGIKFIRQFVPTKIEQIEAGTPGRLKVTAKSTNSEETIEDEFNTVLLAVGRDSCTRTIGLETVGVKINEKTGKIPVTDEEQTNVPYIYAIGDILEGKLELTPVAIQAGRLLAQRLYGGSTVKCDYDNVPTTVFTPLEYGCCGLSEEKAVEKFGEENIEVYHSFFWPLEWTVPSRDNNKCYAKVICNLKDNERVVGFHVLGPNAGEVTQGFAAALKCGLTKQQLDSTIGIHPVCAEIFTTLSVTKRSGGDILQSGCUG
#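 Rat TrxR1 (90 nM in the dispensed reagent) was pre-reduced with 400 uM NADPH for 5 min at room temperature, then incubated with compound for 15 min. After 400 uM selenite was added, NADPH fluorescence (Ex 340/Em 450 nm) was followed for 8 min.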
# TrxR1 substrate = substrates of rat thioredoxin reductase 1; O89049; purified TrxR1 substrate turnover, NADPH consumption readout; Potency, µM (series often up to 114 µM), without a hit: at the top dose activity change, negative = substrate turnover; 390,000 compounds, 0.01% hits; AID 588456; also: nearly all actives have a fitted effect of over 50% in size
#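 Rat TrxR1, dispensed at 90 nM, was prereduced with 400 uM NADPH (final) for 5 min at ~22 deg C, then incubated with compound 15 min before 400 uM selenite. A first-read NADPH fluorescence drop versus no-compound background flagged substrates.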
# * hit, by the source's call; i = inactive; ? = inconclusive; / = not tested or not shown; [ ] = dose if it differs, or a comment. Sampled rows, rich in hits. Any-hit rate of the full collection: about 1.2%. Calls follow the shape of the dose curve; as a rule, active = well fitted curve in the direction sought with a large enough effect; inconclusive = small, poorly fitted or top-dose-only effect, or another doubt; inactive = no such curve, though single readings can be large; an effect the other way counts as inactive or inconclusive. % is scaled to controls: 0 for no effect and ±100 for the full control effect; potency is read from the fitted curve at half-maximal effect.
SMILES,IDH1 R132H inh,GLS inhibitor,rTrxR1 inhibitor,TrxR1 substrate
CSc1ccc(C2NC(=O)c3c(sc4c3CCN(C)C4)N2)cc1 (stereo not drawn),0%,?,-19%[57.1 µM],7%[57.1 µM]
CC(=O)c1ccc(NCCC(=O)c2ccccc2)cc1,1%,2%,50µM*,-9%
CCOCCCNC(=O)CN1C(=O)c2c(c3ccccc3n2C)C1c1ccc(OC)cc1 (stereo not drawn),10%,1%,16%,39%
Cc1ccc(NC(=O)N2CC3CCCN3c3ccccc32)cc1C (stereo not drawn),15%,24%,-13%,-7%
Cc1ccc2ccc(C(Nc3ccccn3)c3ccccc3)c(O)c2n1 (stereo not drawn),10%,35%,?,0%
CC(C)c1nn2c(=O)cc(COC(=O)c3ccc(NC(=O)COc4ccccc4)cc3)nc2s1,-4%,0%,14%[57.1 µM],7%[57.1 µM]
O=C1NC(=S)S/C1=C\c1ccc(SCc2ccccc2)o1,-4%,?,25µM*,0%
CC(C)c1ccc(N(CC(=O)O)S(=O)(=O)c2ccc3[nH]c(=O)c(=O)[nH]c3c2)cc1,13%,-4%,12%[57.1 µM],3%[57.1 µM]
Cc1[nH][nH]c(=O)c1C(c1ccc(O)c(Br)c1)c1c(C)[nH][nH]c1=O,-1%,13µM*,-10%[57.1 µM],7%[57.1 µM]
CC(=O)Nc1nonc1-c1nc2ccccc2n1CC1CC1,-2%,1%,6%,8%
CCOC(=O)c1c(NC(=O)c2nc(S(C)(=O)=O)ncc2Cl)sc(C(C)=O)c1C,-6%,5%,1.4µM*,4%
CCc1cccc2sc(N(CCCN3CCOCC3)C(=O)CS(=O)(=O)c3ccccc3)nc12,2%,7%,-6%,-9%
CN(CCC#N)C(=O)COC(=O)c1c2c(nc3ccccc13)/C(=C/c1ccco1)CC2,6%,6.3µM*,5.6µM*,-3%
CCn1cc(C(=O)NCc2ccco2)c(=O)c2cc(S(=O)(=O)N3CCCCCC3)ccc21,-23%,-6%,-8%,-5%
C/C(=N\NC(=O)c1nnn(-c2nonc2N)c1-c1cccs1)c1ccncc1,3%,6%,35µM*,2%
CN(c1ccccc1)S(=O)(=O)c1ccc(NC(=O)c2nc(S(C)(=O)=O)ncc2Cl)cc1,3%,-25%,0.79µM*,0%
O=[N+]([O-])c1ccc(Sc2cccc3cccnc23)c([N+](=O)[O-])c1,44%,-12%,47%,3%
CCN1CCC(O)(/C=C/c2ccc(C(C)C)cc2)C(C(=O)/C=C/c2ccc(C(C)C)cc2)C1 (stereo not drawn),-14%,5%,7.9µM*,-14%
O=C1C=CC(=O)N1Cc1cccnc1,-3%,-8%,79µM*,4%
C=CCn1c(SCc2nc3sc(C(=O)O)c(C)c3c(=O)[nH]2)nnc1-c1ccccc1,-2%,-4%,6%[57.1 µM],-7%
O=C(NCc1ccccc1)C1(C(F)(F)F)C/C(=C/Cc2ccccc2)CCCO1 (stereo not drawn),/,/,-11%,-8%
CN1CCN(C(c2ccc(Cl)cc2)c2cc(Cl)c3cccnc3c2O)CC1 (stereo not drawn),-13%,?,6.3µM*,2%
COC(=O)Cc1c(C)c2ccc3c(c2oc1=O)CN(Cc1ccccc1OC)CO3,13%,11%,40µM*,i
CCN1C(=O)/C(=C/c2ccc(C)o2)N(C)C1=S,5%,8%,32µM*,-11%
C/C(=N\O)C(=O)C(CN1CCCCC1)CN1CCCCC1,5%,26%,0.45µM*,20%[57.1 µM]
SMILES,IDH1 R132H inh,GLS inhibitor,rTrxR1 inhibitor,TrxR1 substrate
Cc1nn(-c2ccccc2)c(C)c1C(=O)OCC(=O)NCc1ccco1,5%,-3%,56µM*,4%
O=C(NCCCN1CCN(c2ccccc2)CC1)c1ccc2nc(CCc3ccccc3)oc2c1,5%,1%,25%[57.1 µM],8%[57.1 µM]
COc1ccc(N(C(=O)c2ccc(OC)c(OC)c2)S(=O)(=O)c2ccc(Cl)cc2)cc1,0%,-13%,2%,-10%
COc1ccc(NC(=O)c2cnn(-c3ccc(C)cc3)c2-n2cccc2)cc1Cl,-12%,-6%,13%,-6%
Cc1cccc(NC(=O)c2nc(S(C)(=O)=O)ncc2Cl)c1,7%,4%,7.1µM*,11%[57.1 µM]
O=C1CC(C(=O)N2CCN(c3ccccc3O)CC2)CN1Cc1ccccc1 (stereo not drawn),3%,5µM*,-1%,-2%
CC(C)(C)n1ncc2c(=O)n(Cc3c(F)ccc(Cl)c3Cl)cnc21,/,/,21%,4%
O=C(c1ccccc1)c1ccc(O)c(O)c1O,18%,10µM*,-10%,-5%
